# Screening results (PubChem)
# This is a sample that favours compounds with a hit; in the whole collection about 6.7% have one here.
# SW480 rereplic = A quantitative high throughput screen for small molecules that induce DNA re-replication in SW480 colon adenocarcinoma cells; AID 624297, 2012; hit rate 1.8% among 340,000; Potency, µM (titrated, usually from 46.1 µM), without a hit: at the highest dose re-replication activation, actives largely listed as activators; SW480 DNA re-replication, Hoechst DNA content imaging, 48 h; further: % of control where 0% means no effect; nearly all actives have a fitted effect of over 55% in size
#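 Readout is total intensity of Hoechst-stained nuclei, excited at 405 nm and collected at 500-530 nm. Compound treatment lasted 48 hr at 37 C in 5% CO2 before staining.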
# MCF10A rereplic = A quantitative high throughput screen for small molecules that induce DNA re-replication in MCF 10a normal breast cells | MCF 10A DNA re-replication, Hoechst nuclear intensity, 48 h | Potency, µM (top dose mostly 46.1 µM), for inactives: at the top dose activity, positive = re-replication, most hits filed as activators | hit rate 2.9% among 350,000 | AID 624296, 2012; further: % of control where 0% means no effect; nearly all actives have a fitted effect of over 50% in size
# KB-V1 MDR tox = qHTS assay for MDR1-selective chemotherapeutics: Primary screen using the drug-selected MDR subline cells KB-V1; KB-V1 MDR cells viability, CellTiter-Glo, 72 h; Potency, µM (top dose mostly 46.1 µM), actives largely listed as cytotoxic; hit rate 3.4% among 400,000; further: on the % scale 0 is the no-effect control and ±100 the full control effect; nearly all actives have a fitted effect of over 60% in size
#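 Cytotoxicity toward P-gp-expressing KB-V1 cells was determined as loss of CellTiter-Glo luminescence after 72 h at 37 degrees C. Compounds were tested in quantitative HTS format across a concentration range, with curves fitted to normalized data.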
# PINK1 modulator = A Quantitative High throughput Screen to Identify Chemical Modulators of PINK1 Expression | PINK1 immunofluorescence, high-content cytometry, 24 h | hit rate 0.2% among 410,000 | Potency, µM (doses to about 76.6 µM), inactives show top-dose activation (PINK1 increase), hits mostly activators; active means well fitted activation curve with a large enough effect; inconclusive means small, poorly fitted or top-dose-only effect; cell line not stated here; further: % of control where 0% means no effect; nearly all actives have a fitted effect of over 65% in size
#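 Stable cell line treated 24 h with compounds at 5 concentrations (CCCP controls), then fixed and immunostained for PINK1 plus nuclear and cell stains; PINK1 immunofluorescence quantified by laser-scanning microplate cytometry.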
# KB-3-1 cytotox = qHTS assay for MDR1-selective chemotherapeutics: Primary screen using the parental adenocarcinoma cell KB-3-1; KB-3-1 viability, CellTiter-Glo ATP luminescence, 72 h; Potency, µM (highest dose often 46.1 µM), hits mostly cytotoxic; hit rate 1.4% among 400,000; AID 1347075, 2019; further: on the % scale 0 is the no-effect control and ±100 the full control effect; nearly all actives have a fitted effect of over 60% in size
#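 KB-3-1 cells, DMEM (no phenol red) + 10% FBS; compound by pin transfer, 72 h, 37 °C. Readout: CellTiter-Glo luminescence after 10 min. Data normalized, curve-fitted.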
# Active calls of the source: *; i = inactive; ? = inconclusive; . = no result shown; ! = not active in a repeat; [ ] = another dose, or the depositor's remark. Unless noted, the call rests on the fitted dose curve; in most records, active means well fitted curve in the direction sought with a large enough effect; inconclusive means small, poorly fitted or top-dose-only effect, or another doubt; inactive means no such curve, though single readings can be large; an effect the other way counts as inactive or inconclusive. Potency means the concentration at half of the fitted maximal effect.
SMILES,SW480 rereplic,MCF10A rereplic,KB-V1 MDR tox,PINK1 modulator,KB-3-1 cytotox
COc1ccc(C2=NNC(=O)C2(C)Br)cc1 (stereo not drawn),-7%,5%,i,-1%,i
CCN(CC)c1ccc2ccc(=O)oc2c1,18µM*,?,i,3%,i
CSc1ccccc1NC(=O)Nc1cccc(Cl)c1,15%,?,16µM*,7%[38.3 µM],?
CC(C(=O)NCC1CCCO1)N(C(=O)c1snc(C(N)=O)c1N)c1ccccc1 (stereo not drawn),0%,0%,i,-3%,i
CN(Cc1ccccc1)c1nc(N)c([N+](=O)[O-])c(NCc2ccccc2)n1,-2%,?,18µM*,?,?
CC(NC(=O)CSc1nc2ccccc2n1C)c1ccccc1 (stereo not drawn),-12%,1%,i,0%,i
O=C(N/N=C/c1ccc(Br)s1)c1ccncc1,10µM*,?,i,-2%,i
COc1ccc(-c2ccc(N)cn2)cn1,-6%,4%,i,0%,i
COc1cc(C2C3=C(CC(C)(C)CC3=O)N(C)C3=C2C(=O)CC(C)(C)C3)cc(Br)c1O,11%,26%,i,1%,i
O=[N+]([O-])c1ccc(COc2cccc(CNc3ccc(F)cc3)c2)cc1,-2%,18%,21µM*,11%,i
O=C(COc1ccc(Cl)cc1Cl)NNC(=S)Nc1ccc(F)cc1,-1%,15%,21µM*,-3%[38.3 µM],i
O=C(C(=O)N(Cc1ccccc1)Cc1ccccc1)c1c(-c2ccccc2)[nH]c2ccccc12,18µM*,15%,i,-1%,i
COC(=O)C/C(O)=C(/N=Nc1cccc(C(F)(F)F)c1)C(=O)OC,?,5.8µM*,i,-3%,i
CCCCOC(=O)c1ccc(NC(=S)N2CCN(c3ncc4c(=O)c(C(=O)O)cn(CC)c4n3)CC2)cc1,?,4%,?,28µM*,i
COc1cc(NCCCn2cnc(C(=O)Nc3ccc(C)c(C)c3)n2)cc(OC)c1OC,-2%,8%,i,0%,i
COc1ccc(S(=O)(=O)Nc2ccccc2C(=O)NC(C)C)cc1OC,-3%,-4%,i,1%,i
CC1Oc2ccc(C#N)cc2N(Cc2cccc(F)c2)C1=O (stereo not drawn),.,.,i,3%,i
CC(C)CC(=O)Nc1ccc2nn(-c3ccccc3)nc2c1,14%,11%,16µM*,5%,i
Cc1nc2ccccc2n1CC(O)COc1ccc(C(=O)O)cc1 (stereo not drawn),.,.,i,1%,i
O=C(Nc1ccc(F)c(Cl)c1)C1Cc2c(-c3ccco3)ccnc2O1 (stereo not drawn),.,.,21µM*,3%,?
CCCCOc1ccccc1C1CC(=O)NC2=C1C(=O)CCC2 (stereo not drawn),?,4.1µM*,?,3%,?
C1CCN2C[C@@H]3C[C@@H](CN4CCCC[C@H]34)[C@H]2C1,0%[20.6 µM],0%[20.6 µM],.,.,.
O=c1cc(CCl)[nH]c2nc3ccccc3n12,18µM*,?,i,5%,i
Cc1ccc2nc(N3CCN(c4ccccc4F)CC3)c3nnnn3c2c1,.,.,.,1%,.
CN1CCN(CCCN2c3ccccc3Sc3ccc(Cl)cc32)CC1,38%,12µM*,16µM*!,-1%,?
SMILES,SW480 rereplic,MCF10A rereplic,KB-V1 MDR tox,PINK1 modulator,KB-3-1 cytotox
CC(=O)Nc1cccc(OCCCOc2cccc([N+](=O)[O-])c2)c1,?,8%,9.2µM*,-3%,i
COc1cc(C(=O)NCC(c2cccs2)N2CCOCC2)ccc1OCc1ccccc1 (stereo not drawn),.,.,i,2%,i
Cc1ccc(CNC(=O)CSc2ncc3c(n2)-c2ccc(Cl)cc2N(Cc2ccccc2)S3(=O)=O)cc1,.,.,i,0%,i
CN(C)c1ccc(-c2ccc3c(=O)c4ccccc4n(C)c3c2)cn1,3%[9.22 µM],?,i,?,i
O=C(CSc1nc(C2CC2)nc2sc3c(c12)CCCC3)NCc1ccco1,1%,16µM*,i,16%[38.3 µM],i
CS(=O)(=O)N(CC(=O)N1CCCCCC1)Cc1ccc(Cl)cc1,-3%,3%,5.2µM*,-5%[38.3 µM],i
CCn1ncc(Br)c1C(=O)Nc1ccc(F)cc1F,21µM*,16µM*,?,-1%[38.3 µM],i
C[C@H](CO)N1C[C@H](C)[C@@H](CN(C)C(=O)Nc2ccc3c(c2)OCO3)Oc2ccc(NC(=O)NC3CCCCC3)cc2C1=O,-1%,6%,i,2%,i
Cc1cccc(C)c1OCc1nc2c3cnn(-c4cccc(F)c4)c3ncn2n1,.,.,.,0%,.
CCOC(=O)c1ccc2[nH]c(C)c(C)c2c1,-3%,?,i,-2%,i
O=C(NCCC1=CCCCC1)c1c(O)nc2sccn2c1=O,0%,18%,5.2µM*,7%,?
Cc1nc(-c2ccncc2)sc1C(=O)Nc1ccc(Br)cc1,-5%,0%,i,5%,?
O=C(CSc1nc(-c2ccc(F)cc2)[nH]c1-c1ccc(F)cc1)Nc1ccc2c(c1)OCCO2,.,.,18µM*,?,?
CN(Cc1ccccc1)C(=O)c1ccc(NC(=O)Cc2ccc(NC(=O)C3CCCN(C(=O)C4CC4)C3)cc2)cc1 (stereo not drawn),-6%,13%,i,0%,i
CNc1cccnc1C=NNC(N)=S,0.92µM*,28%,?,-6%,?
COc1ccc(-c2onc(C)c2C)cc1S(=O)(=O)N1CCN(c2ccc(Cl)cc2)CC1,.,.,.,0%,.
CCC(CC)C(=O)Nc1cccc(C(=O)c2ccccc2)c1,1%,2%,9.2µM*,4%[38.3 µM],i
COc1ccc(-n2cnnc2SCC(=O)c2cc(C)n(Cc3cccs3)c2C)cc1,-4%,?,i,0%,i
Cc1ccc(S(=O)(=O)N2CCN(c3nc(-c4ccc(CN5CCOCC5)s4)nc4ccccc34)CC2)cc1,.,.,?,3%,i
C(=C\c1nc2ccccc2s1)/c1ccc2c(c1)OCO2,.,.,i,4%,?
CCn1c(SCC(=O)N/N=C/C=C\c2ccccc2[N+](=O)[O-])nc2ccccc21,-1%,15%,7.3µM*,9%[38.3 µM],?
COc1ccc(-n2cc(C(=O)c3cc(Cl)ccc3O)cc(C#N)c2=O)cc1,-6%,19%,i,?,i
CC1C(=O)N(Cc2cn(Cc3ccco3)nn2)CCS(=O)(=O)N1Cc1ccc(-c2ccncc2)cc1 (stereo not drawn),.,.,i,1%,i
CN(C)c1ccc(CNC(=O)c2ccc3c(c2)N(C)C(=O)C2CCCCN32)cc1 (stereo not drawn),.,.,i,3%,i
COc1ccc(-c2ccc(C(c3c(C)[nH][nH]c3=O)c3c(C)[nH][nH]c3=O)o2)c([N+](=O)[O-])c1,?,21µM*,?,0%,?
